Screening results from PubChem BioAssay.
Giardia FBPA inh – Giardia lamblia aldolase inhibition. purified Giardia FBPA. Potency, µM (doses to about 59.6 µM), most hits filed as inhibitors. hit rate 0.71% among 290,000; note: nearly all actives have a fitted effect of over 55% in size
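40 nM FBPA preincubated 10 min at RT with compound (up to 57.5 uM final), then substrate plus GAPDH/TPI/NAD/arsenate coupling and diaphorase/resazurin added. Fluorescence read after 20 min at RT, 525/598 nm.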
RE007 growth inh – less growth of the S. pombe RE007 Vpr strain; hit rate 0.21% among 360,000; Potency, µM (highest dose often 92.2 µM), hits mostly inhibitors; S. pombe RE007 Vpr strain, BacTiter-Glo ATP luminescence, 24 h; active = well fitted falling curve with a large enough effect; inconclusive = small, poorly fitted or top-dose-only effect; inactive = no such curve, though single readings can be large or run the other way; note: nearly all actives have a fitted effect of over 50% in size
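Fission yeast strain RE007, carrying one chromosomally integrated HIV-1 vpr copy, was seeded at OD 0.01 in PMG+AL medium with 23 nL pinned compound. After 24 h at 30 °C and 99% humidity, viability was read by BacTiter-Glo luminescence.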
LmPK inhibitor – inhibitors of Leishmania mexicana pyruvate kinase; Q27686; purified LmPK, Kinase-Glo ATP luminescence, 1 h; Potency, µM (highest dose often 57.5 µM), hits mostly inhibitors; hit rate 0.37% among 290,000
Target sequence (Q27686 whole entry, looked up): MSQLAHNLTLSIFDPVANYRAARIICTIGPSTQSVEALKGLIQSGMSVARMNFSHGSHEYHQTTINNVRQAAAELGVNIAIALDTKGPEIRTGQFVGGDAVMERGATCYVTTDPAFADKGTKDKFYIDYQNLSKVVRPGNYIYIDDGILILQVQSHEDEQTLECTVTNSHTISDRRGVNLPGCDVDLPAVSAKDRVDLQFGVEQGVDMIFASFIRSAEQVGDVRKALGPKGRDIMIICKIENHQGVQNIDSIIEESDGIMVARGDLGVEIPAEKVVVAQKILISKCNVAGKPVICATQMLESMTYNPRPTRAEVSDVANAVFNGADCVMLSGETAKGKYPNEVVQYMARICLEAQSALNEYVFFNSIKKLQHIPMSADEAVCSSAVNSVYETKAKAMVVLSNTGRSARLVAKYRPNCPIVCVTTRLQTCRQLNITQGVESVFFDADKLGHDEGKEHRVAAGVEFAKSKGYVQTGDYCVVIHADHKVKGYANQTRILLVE
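Screened at intermediate enzyme activity to detect both inhibitors and activators: LmPK at 0.1 nM, with a 0.5 nM enzyme column as activation reference. PEP 0.5 mM, ADP 0.1 mM; ATP detected by luminescence after 1 h.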
CHX counter – counter-screen for Shiga toxin inhibitors: cycloheximide protein synthesis inhibition | cell reporter, cycloheximide protein synthesis inhibition counterscreen | max response, % | hit rate 12% among 300,000 | AID 2314; in the data active = max response mostly above about 13%, no sharp cut-off; inactive = mostly below about 14%; note: read at 38.3 µM for the half of the compounds with a filed dose
TbPYK inhibitor – T. brucei pyruvate kinase inhibition; Potency, µM (top dose mostly 76.8 µM), hits mostly inhibitors; hit rate 0.12% among 410,000; TbPYK enzyme, Kinase-Glo Plus ATP luminescence, 45 min; Q57TT1; note: nearly all actives have a fitted effect of over 50% in size
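ADP (130 uM final) triggers the TbPYK reaction after compound addition; incubation is 45 min at room temperature. Kinase-Glo Plus is then added and luminescence imaged. Normalized data are fitted to concentration-effect curves.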
Shiga inhibitor – blocks Shiga toxin action in Vero cells. AID 2315. hit rate 9.2% among 290,000. Vero cells, Shiga toxin protein synthesis inhibition reporter. inhibition, % at 38.7 µM; in the data active = inhibition mostly above about 28%, no sharp cut-off; inactive = mostly below about 43%
A number is an active result; – = inactive; ? = inconclusive; · = no result given; [ ] = another dose, or the depositor's remark. This is one part of a sample in which hits are shown more often than they occur. Unless noted, calls come from the whole dose curve; as a rule, active = well fitted curve in the direction sought with a large enough effect; inconclusive = small, poorly fitted or top-dose-only effect, or another doubt; inactive = no such curve, though single readings can be large; an effect the other way counts as inactive or inconclusive.

SMILES | Giardia FBPA inh | RE007 growth inh | LmPK inhibitor | CHX counter | TbPYK inhibitor | Shiga inhibitor
O=C(Nc1ccc(Cl)cc1)Nc1ccon1 | · | – | – | 15.3 | – | 28.8
CC(C)c1ccc(CNCc2ccccc2)cc1 | – | – | – | 32 | – | 60
COc1ccc(C(C)C)cc1S(=O)(=O)NCCc1c(C)[nH]c2ccc(C)cc12 | · | · | · | · | – | ·
O=C(O)c1ccc(CSc2nnc(COc3ccccc3)o2)cc1 | – | – | – | – | – | –
CN(C)c1ccc(/C=C/c2ccc3ccccc3[n+]2C)cc1 | – | · | 14µM | 19 | ? | –
CC1(C)CC(N(CCc2ccccc2)Cc2ccccc2)CCO1 (centres undefined) | ? | – | – | – | – | –
CCCSCCCNC(=O)C1CCN(c2nc3ccccc3nc2C(F)(F)F)CC1 | · | · | · | · | – | ·
S=C(NCCc1ccccc1)N1CCN(Cc2ccccc2)CC1 | – | – | – | 30.5 | – | –
Oc1ccc2ccccc2c1CNc1cnc2ccccc2c1 | ? | – | – | 29 | · | 92
COc1ccc(NC(=O)c2c(C)oc3ccc(O)c(CN4CCN(Cc5ccccc5)CC4)c23)cc1Cl | · | · | · | · | – | ·
Clc1cc(CSc2ccccc2)nc(-c2ccccc2)n1 | – | – | – | 22 | – | –
CCOc1ccccc1OCCC(=O)NNC(=O)Cn1nc(C)cc1C | · | – | · | · | – | ·
COc1ccc(C(=O)c2[nH]c(N)c(C(=O)NCCc3c[nH]c4ccccc34)c2-c2ccc(C(F)(F)F)cc2)cc1 | · | – | · | · | – | ·
Cc1cc(C(=O)N/N=C/c2c(C)[nH]c3ccccc23)n[nH]1 | – | – | – | – | – | –
CC(C)c1ncc(C(O)c2ccccc2)n1C (centres undefined) | – | – | – | – | – | –
CCOC(=O)c1cnc2ccccc2c1Nc1cccc(OC)c1 | · | · | · | · | – | ·
Cn1cnnc1SCC(=O)c1ccc2c(c1)OCCO2 | – | – | – | – | – | 49
O=C(CNC(=O)[C@@H]1Cc2ccccc2CN1)Nc1ccc2c(c1)OCCO2 | – | – | – | 37.1 | – | 60.1
O=S(=O)(Nc1nccs1)c1ccc(F)cc1 | – | – | – | 38 | – | 59
O=C(CCCc1nc2ccccc2s1)NCc1ccccc1F | – | – | – | 13 | – | –
O=C(N/N=C/c1cccn1-c1cccc(C(=O)O)c1)Nc1ccccc1 | – | – | – | 31 | – | 52
COC(=O)c1sccc1NC(=O)c1cccc(OC)c1 | – | – | – | – | – | –
CC1CCC/C(=C\Nc2ccc(C(=O)O)c(O)c2)C1=O (centres undefined) | – | – | – | 38 | – | 82
CN(c1ccc(C(=O)N2CCOCC2)cc1)S(=O)(=O)c1ccc(Cl)cc1 | · | – | – | 10 | – | 34
Cc1ccc2cc(C)c3nnc(SCC(=O)Nc4nc5c(s4)CCCC5)n3c2c1C | – | – | – | 11.9 | – | –
SMILES | Giardia FBPA inh | RE007 growth inh | LmPK inhibitor | CHX counter | TbPYK inhibitor | Shiga inhibitor
Cn1ccc2c(/C=C/c3ccc(F)cc3)cc3c(c21)C1CCC3C1 (centres undefined) | · | – | · | · | – | ·
Cc1ccc(NC(=O)COCC(=O)Nc2ccc(C)cc2)cc1 | – | – | – | – | – | –
CCCNC(=S)Nc1ccc(Br)cc1 | · | – | – | – | – | –
O=C1CC(N2CCN(Cc3ccccc3)CC2)C(=O)N1c1ccc2c(c1)OCCO2 (centres undefined) | – | – | – | 21 | – | 43
COc1ccc(-n2nnnc2C2CCN(S(=O)(=O)c3ccc(C)cc3)CC2)cc1 | · | · | · | · | – | ·
O=C(CCc1nc2ccccc2[nH]1)NCc1ccc2c(c1)OCO2 | – | – | – | – | – | –
O=C(c1cc(S(=O)(=O)N2CCOCC2)ccc1F)N1CCc2ccccc21 | · | – | · | · | – | ·
CCCCC(=O)Nc1cccc(-c2nnc(-c3ccccc3)o2)c1 | – | – | – | 35 | – | 43
COc1cccc(NC(=O)N2CCc3ccccc3C2)c1 | · | – | – | 70 | – | 91
NC(=O)c1ccsc1NC(=O)CSc1nnc(NC2CC2)s1 | · | – | · | · | – | ·
COCCNC(=O)C1CCCN(C(=O)c2cccnc2Oc2ccccc2)CC1 (centres undefined) | · | – | · | · | – | ·
COc1cc2ccccc2cc1C(=O)NNC(=O)c1ccccc1O | · | · | – | – | · | –
CCCSc1ccc(C(=O)Nc2ccc(F)cc2F)cn1 | – | – | – | 30 | – | –
COc1cc(NC(=O)CNS(=O)(=O)c2cccs2)cc(OC)c1OC | · | · | · | · | – | ·
C=CCc1cccc(CNc2cnc3ccccc3c2)c1O | – | – | – | 17 | – | 20
COCCc1nn2c(=O)cc(COC(=O)c3ccc4c(c3)OCO4)nc2s1 | · | · | · | · | – | ·
CC(Oc1ccccc1)C(=O)N1CCN=C1SCc1ccc(F)cc1 (centres undefined) | – | – | – | – | – | –
Cc1cc(C(=O)CN2C(=O)c3ccccc3C2=O)c(C)n1C1CC1 | – | – | – | 23.2 | – | –
CSc1nc(N)nc(SCC(=O)C(C)(C)C)c1C#N | – | – | – | – | – | –
CCCCC(=O)Nc1ccc(OCc2cc(=O)n3ccc(C)cc3n2)cc1 | · | · | · | · | – | ·
Cc1ccccc1-c1ncc(CN2CCN(C3CCCC3)C(CCO)C2)cn1 (centres undefined) | – | – | – | – | – | –
COc1cccc(C(=O)NNC(=O)C(=O)Nc2ccc(C)cc2)c1 | – | – | – | – | – | –
CN(C(=O)c1cc2ccccc2cc1O)C1CCCCC1 | · | – | – | 21 | – | –
Cc1cc(C(=O)COC(=O)c2ccc(O)cc2)c(C)n1CC1CCCO1 (centres undefined) | – | – | – | 59 | – | 107
Cc1ccc(O)c(NC(=O)c2cc(-c3ccccc3Cl)on2)c1 | – | – | – | 34.3 | – | 78.1
SMILES | Giardia FBPA inh | RE007 growth inh | LmPK inhibitor | CHX counter | TbPYK inhibitor | Shiga inhibitor
C/C(=N/NC(=O)COc1ccc(C(C)(C)C)cc1)c1ccc(N2CCOCC2)cc1 | · | – | · | · | – | ·
CSc1nnc(-c2sccc2-n2cccc2)o1 | – | – | – | – | – | –
O=C(Nc1ccc(Cl)cc1C(F)(F)F)c1ccccc1 | – | – | – | 15.8 | – | –
Cc1ccc2cc(C)c3nnc(SCC(=O)c4cccs4)n3c2c1C | – | ? | – | 37.5 | ? | –
FC(F)(F)Oc1ccc(NC(=S)Nc2ccc(OC(F)(F)F)cc2)cc1 | – | – | – | – | – | –
CCc1nn(CC(=O)N(CC)Cc2ccccc2)c(=O)c2cc3occc3n12 | · | · | · | · | – | ·
CC(C)(C)c1ccc(C(=O)Nc2c(C(=O)c3ccc(F)cc3)oc3ccccc23)cc1 | · | · | · | · | – | ·
Cc1sc(NC(=O)/C=C/c2ccco2)c(C(=O)OC(C)C)c1C | – | – | – | – | – | –
CCc1nc(SCC(=O)c2cccs2)c2oc3ccccc3c2n1 | – | –[3.69 µM] | – | 27 | · | –
COc1ccc(NC(=O)C2=C(C)Nc3nc(SCc4ccc(C)cc4C)nn3C2c2cccc(OC)c2OC)cc1 (centres undefined) | · | · | · | · | – | ·
C/C(N)=C(/C#N)C(=O)CSc1nnnn1-c1ccc(C)cc1 | – | – | – | 36.1 | – | –
CCOc1ccccc1NC(=O)c1nn(-c2ccc(C)cc2)c(=O)n(C)c1=O | · | · | · | · | – | ·
COC(=O)c1ccc(-n2c(C)cc(-c3csc(NC(=O)c4ccc(S(=O)(=O)N(C)C)cc4)n3)c2C)cc1 | – | – | – | – | – | –
